GLP-1R agonist: agonists of human GLP-1 receptor. HEK293 GLP-1R CRE-luciferase, luminescence, 4-6 h; cells express a hypersensitive GLP-1R form. AID 624172. actives 0.007% (n = 380,000). Potency, µM (series often up to 45.6 µM), most hits filed as activators
Target sequence (P43220 whole entry, looked up): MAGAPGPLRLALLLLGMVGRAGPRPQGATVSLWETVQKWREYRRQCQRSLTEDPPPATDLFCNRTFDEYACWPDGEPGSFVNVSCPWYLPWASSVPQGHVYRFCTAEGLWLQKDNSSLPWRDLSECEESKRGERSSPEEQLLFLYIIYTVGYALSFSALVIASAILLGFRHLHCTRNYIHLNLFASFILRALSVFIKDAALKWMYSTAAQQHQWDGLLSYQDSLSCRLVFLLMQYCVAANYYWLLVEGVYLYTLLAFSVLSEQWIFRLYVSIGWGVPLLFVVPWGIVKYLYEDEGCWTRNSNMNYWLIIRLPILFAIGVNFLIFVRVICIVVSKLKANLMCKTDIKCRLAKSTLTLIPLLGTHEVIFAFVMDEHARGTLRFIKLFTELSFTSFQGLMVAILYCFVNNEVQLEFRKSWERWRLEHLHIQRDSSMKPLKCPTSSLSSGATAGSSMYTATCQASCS
GLP-1R inv ag: GLP-1 receptor (human) inverse agonism; P43220; AID 624417; HEK293 GLP-1R CRE-luciferase, luminescence, 24 h; GLP-1R form is constitutively active; Potency, µM (highest dose often 38.3 µM), actives largely listed as inhibitors; actives 1.6% (n = 410,000); also: nearly all actives have a fitted effect of over 55% in size
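Assay principle: reduced luminescence from a cAMP-responsive reporter in HEK293 cells co-expressing a constitutively active GLP-1R. Conditions: 24 hr compound incubation, 37 deg C, 5% CO2.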
HEK293 tox: cytotoxicity in counter-screen for GLP-1R inverse agonists; HEK293 cAMP-luciferase reporter cells, luminescence, 24 h; Potency, µM (doses to about 38.3 µM), most hits filed as inhibitors; actives 0.13% (n = 410,000);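 also: loss of luciferase light is scored as toxicity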
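Cells in DMEM/10% Nu serum/1% pen-strep, 1536-well format. Pre-incubated 12 h, dosed with 23 nL compound, incubated a further 24 h. Luciferase detection, 12 min at room temp, luminescence.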
ClpP mod: qHTS Assay for Activators of ClpP; ATP-dependent Clp protease proteolytic subunit (Bacillus subtilis (strain 168)), P80244; actives 1.9% (n = 340,000); Potency, µM (series often up to 57.5 µM); purified B. subtilis ClpP, FRET peptide cleavage, 20 min; active = well fitted falling curve with a large enough effect; inconclusive = small, poorly fitted or top-dose-only effect; inactive = no such curve, though single readings can be large or run the other way; also: the source files actives as falling curves though it sought activators and does not explain the sign; nearly all actives have a fitted effect of over 65% in size
Target sequence (P80244 whole entry, looked up): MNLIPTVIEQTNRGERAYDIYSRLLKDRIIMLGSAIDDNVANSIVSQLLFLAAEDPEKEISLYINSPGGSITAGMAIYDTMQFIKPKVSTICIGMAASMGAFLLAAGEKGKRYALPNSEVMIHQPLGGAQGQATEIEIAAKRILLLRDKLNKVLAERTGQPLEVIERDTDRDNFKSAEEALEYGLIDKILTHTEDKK
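FRET quenching reversal measured ClpP activation: 10 microg/mL B. subtilis ClpP at pH 8 with the FRET-FV decapeptide, read at 430 nm after 320 nm excitation. The 20-min minus 0-min signal was scaled between DMSO/no-enzyme wells and ADEP (5.8 microM final).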
LDHA block: blocks human lactate dehydrogenase A | P00338 | purified LDHA, NADH/diaphorase-resazurin fluorescence; stronger effect = lower value | activity change, % (values are at about 110 or 230 µM) | actives 0.15% (n = 480,000) | AID 1347041; in the data active = activity change below about -30%; inconclusive = mostly about -25% to -30%
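Enzyme activity of human lactate dehydrogenase 5 (2 nM; 0.06 mM NADH, 0.2 mM pyruvate, 5 min, RT) is measured via a resazurin/diaphorase fluorescence readout of residual NADH.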
p53 reactivator: restores transcriptional activity of mutant p53; H1299 p53-A138V BP100-luciferase reporter, luminescence, 24 h; Potency, µM (top dose mostly 92.2 µM), most hits filed as activators; actives 0.063% (n = 320,000); also: nearly all actives have a fitted effect of over 45% in size
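p53-null H1299 cells stably carrying temperature-sensitive p53-A138V and a BP100-luciferase reporter were pinned with compounds (4-point, 1:5 series) and held 24 hrs at 37 deg C. Luminescence was read 10 min after detection reagent.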
Hits are given with their value; n = inactive; u = inconclusive; x = not tested or not shown; [ ] = remark or other dose. Shown are actives, neighbours in structure and some others; about 2.9% of the full set was active somewhere. Unless noted, calls follow the shape of the dose curve; as a rule, active = well fitted curve in the direction sought with a large enough effect; inconclusive = small, poorly fitted or top-dose-only effect, or another doubt; inactive = no such curve, though single readings can be large; an effect the other way counts as inactive or inconclusive.

SMILES	GLP-1R agonist	GLP-1R inv ag	HEK293 tox	ClpP mod	LDHA block	p53 reactivator
COc1ccc(OC)c2c1sc(=NC(=O)c1cccc(N3C(=O)CCC3=O)c1)n2C	n	n	n	n	n	n
CCC(C)Sc1cc(-c2nc3ccccn3c2NC2CCCCC2)ccc1OC (centres undefined)	n	5.62µM	n	n	n	n
CCOC(=O)c1c(NC(=O)C2C3C=CC(CC3)C2C(=O)O)sc(C)c1C (centres undefined)	n	n	n	28.2µM	n	n
NC(=O)N/N=C/c1ccc(-c2ccc(S(=O)(=O)Nc3ncccn3)cc2)o1	n	n	n	u	n	n
Cc1nc(C)c(C(=O)OCC(=O)Nc2ccccc2SCC#N)s1	n	n	n	n	n	n
Cc1ccc(OCCCCN2CCC(C)CC2)c(Br)c1	n	n	u	n	n	n
COC(=O)c1ccc(NC(=S)NC2CCc3ccccc32)cc1 (centres undefined)	n	10µM	u	x	n	n
COC(=O)c1sccc1NC(=O)NC1CCCCC1	n	u	n	n	n	n
Cc1noc(C)c1C(=O)OCC(=O)NC(=O)c1ccc(C(C)(C)C)cc1	n	n	n	n	n	x
O=C(/C=C/c1cn(-c2ccccc2)nc1-c1ccc2c(c1)OCCO2)NCCO	n	n	n	x	n	n
CCCc1cc(=O)[nH]c(SCC(=O)c2cc(C)n(C)c2C)n1	n	n	n	n	n	n
COc1cccc(CNC(=O)c2oc3c(c2C)-c2nn(Cc4cccc(Cl)c4)cc2CC3)c1OC	x	u	n	n	n	x
O=C(Nc1ccc(Cl)cc1)c1sccc1-n1cccc1	n	4.47µM	n	x	n	n
O=C(NC1CCN(Cc2ccccc2)CC1)c1ccccc1NS(=O)(=O)c1ccc(F)c(F)c1	n	u	n	n	n	x
O=C1NC2=C(CCc3ccccc32)C(c2ccc(Br)cc2)N1 (centres undefined)	n	n	n	28µM	n	n
Cc1ccc(NC(=O)C(C)c2cccc(C(=O)c3ccccc3)c2)cc1O (centres undefined)	n	u	n	20µM	n	n
C[C@@H]1CN([C@H](C)CO)C(=O)CCCn2cc(nn2)CO[C@H]1CN(C)S(=O)(=O)c1ccc2ccccc2c1	n	n	n	n	-34.2	x
C=CCNC(=S)N1CCC(C(=O)c2ccc(C)cc2)CC1	n	u	n	n	n	n
C=C(C1=CCN(S(=O)(=O)C(C)(C)C)[C@@H]1CCO)c1ccccc1	n	7.9µM	n	n	n	x
CCOc1ncccc1C(=O)OC(C)C(=O)Nc1ccc(Cl)cn1 (centres undefined)	n	n	n	n	n	n
Cc1cc2c(c(C#N)c1C)NC=NC2C (centres undefined)	n	n	n	n	n	x
COc1ccc(-[n+]2c(C)cc(/C=C3\Sc4ccccc4N3C)cc2C)cc1	n	u	n	n	n	n
COc1cc(CN2CCc3ccc(NC(=O)CCc4ccccc4OC)cc3C2)ccc1O	n	u	n	n	n	n
COc1cccc(CNC(=O)CN(c2cc(C)cc(C)c2)S(=O)(=O)c2c(C)noc2C)c1	n	10µM	n	n	n	n
Cc1ccc(-n2nc3c(c2NC(=O)c2ccc4c(c2)OCO4)CS(=O)(=O)C3)cc1	n	n	n	n	n	n
SMILES	GLP-1R agonist	GLP-1R inv ag	HEK293 tox	ClpP mod	LDHA block	p53 reactivator
O=C(c1cnc(N2CCCCC2)c2ccccc12)N1CCN(c2cccc(Cl)c2)CC1	x	u	n	28µM	n	x
Cc1ccc(CNC(=O)c2ccc(CSCc3ccc(Cl)cc3)o2)cc1	x	10µM	n	n	n	x
Cc1ccccc1OCc1nc2ccccc2c(=O)n1/N=C/c1c[nH]c2ccccc12	n	u	u	n	n	n
Cc1cc(C)c(NC(=O)Cn2c(=O)n(Cc3ccc(C(=O)NCc4ccco4)cc3)c(=O)c3sccc32)c(C)c1	x	n	n	n	n	x
CCCCOc1ccc(S(=O)(=O)NCc2csc(-c3ccc(OC)cc3)n2)cc1	x	n	n	12.6µM	n	x
Cc1ccc(Cn2c(N)c(S(=O)(=O)c3cccs3)c3nc4ccccc4nc32)cc1	n	n	n	3.16µM	n	n
COc1cccc2c1[C@@H]1CN(CCCCn3c(=O)[nH]c4c(sc5ncc(-c6ccccc6)nc54)c3=O)C[C@@H]1CO2	n	10µM	n	n	n	u
NC1(C(=O)O)CSSC1	n	u	11.2µM	n	n	x
COc1ccc(N(CC(=O)Nc2ccc(OC)c(Cl)c2)S(=O)(=O)c2c(C)noc2C)cc1	n	n	n	n	n	n
O=C(NC1CCC(O)CC1)c1ccc(Br)o1 (centres undefined)	n	n	n	n	n	n
COc1cccc(-c2cnc3c(c2)C(=O)N([C@H](C)CO)C[C@@H](C)[C@H](CN(C)C(=O)Nc2ccccc2F)O3)c1	n	n	n	n	n	x
Cc1ccc(CNC(=O)CN(c2ccc(Cl)cc2Cl)S(=O)(=O)c2ccccc2)cc1	x	10µM	n	n	n	x
CCC(C(=O)OCC(=O)Nc1cc(Cl)ccc1Cl)c1ccccc1 (centres undefined)	n	u	n	25µM	n	n
CSc1cccc(NC(=S)N(CCCN2CCCC2)Cc2cccn2Cc2ccc(Cl)cc2)c1	n	3.5µM	11µM	x	n	n
Cc1cc2c(c(SCC(N)=O)n1)C(=O)OC2	n	n[0.307 µM]	n[0.307 µM]	n	n	n
S=C1NN=C(c2ccccc2)C(c2ccccc2)N1 (centres undefined)	x	x	x	x	n	x
COc1cc(C(=O)NCc2ccc(F)cc2)cc(Cl)c1OC	n	n	n	n	n	n
CC1(C)Cc2cccc(C(=O)Nc3ccc(Cl)cc3)c2O1	n	11µM	n	n	n	n
COc1c(C(CC(C)C)OC(C)=O)ccc2c1C(=O)OCc1cc(C)cc(O)c1O2 (centres undefined)	n	10µM	n	n	n	n
CCOc1ccc(-c2nc(C#N)c(N3CCN(C)CC3)o2)cc1	n	n	n	u	n	n
Cc1c(N2C(=O)c3ccc4c5c(ccc(c35)C2=O)CC4)c(=O)n(-c2ccccc2)n1C	n	n	n	u	n	n
CCS(=O)(=O)NCC(c1ccco1)N1CCN(c2ccc(F)cc2)CC1 (centres undefined)	n	n	n	n	n	n
CC(=O)Nc1ccc(-c2cc(-c3ccc(NC(C)=O)cc3)nc(-c3ccc(NC(C)=O)cc3)n2)cc1	n	n	n	5.6µM	n	n
CCn1cc(C(=O)O)c(=O)c2cc(F)c(N3CCN(S(=O)(=O)c4ccc(NC(=O)OC)cc4)CC3)cc21	n	n	n	18µM	n	n
CC(C)(C)c1ccc(C(=O)NNc2cc(N3CCCCC3)nc(N3CCCCC3)n2)cc1	n	3.2µM	u	n	n	n
CCCCn1nnc(NC(=O)c2ccc(-c3cccc(Cl)c3)o2)n1	n	u	n	32µM	n	n
COc1ccccc1CNC(=O)C1CCCN(c2nc3ccccc3n3cccc23)C1 (centres undefined)	x	u	n	13µM	u	x
COc1cc2[nH]c(=O)n(CCCC(=O)N3CC=C(c4ccccc4)CC3)c(=O)c2cc1OC	n	n	n	u	n	n
C=CCN1C(=O)C(Cc2ccc(OCC)cc2)S/C1=N\N=C\c1cccs1 (centres undefined)	n	10µM	n	n	n	n

Screening results from PubChem BioAssay.
